MCF10A rerep = inducers of DNA re-replication in MCF 10A breast cells; MCF 10A DNA re-replication, Hoechst nuclear intensity, 48 h; Potency, µM (titrated, usually from 46.1 µM), for inactives: at the top dose activity, positive = re-replication, actives largely listed as activators; hit rate 2.9% among 350,000; further: % of control where 0% means no effect; nearly all actives have a fitted effect of over 50% in size
HT1080-NT tox = kills 2HG-producing HT-1080-NT fibrosarcoma cells | hit rate 1.6% among 360,000 | Potency, µM (series often up to 46.1 µM), inactives show top-dose activity, negative = less viability, usual class: cytotoxic | HT-1080-NT fibrosarcoma viability, CellTiter-Glo ATP luminescence, 48 h;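 further: NT is the 2HG producing partner of a matched IDH1 knockdown line; 0% = DMSO-treated cells and -100% = media-only wells without cells; nearly all actives have a fitted effect of over 55% in size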
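Compounds were tested in concentration-response format on HT-1080-NT cells for 48 hours at 37 degrees C. Cell viability came from CellTiter-Glo luminescence; curves were classified by r2, response magnitude and activity.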
HT1080 IDH1KD tx = HT-1080 IDH1 knockdown cell toxicity (counter line) | HT-1080 IDH1 knockdown viability, ATP luminescence, 48 h | Potency, µM (top dose mostly 46.1 µM), inactives show top-dose activity, negative = toxicity, actives largely listed as cytotoxic | hit rate 2% among 360,000;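 further: 0% = DMSO wells and -100% = cell-free medium wells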
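After a 2 h attachment period, IDH1KD HT-1080 cells took pin-transferred compound for 48 h at 37 °C; ATP-based luminescence after 10 min room-temperature reagent incubation reported viability.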
KB-3-1 cytotox = KB-3-1 parental cell cytotoxicity; KB-3-1 viability, CellTiter-Glo ATP luminescence, 72 h; Potency, µM (highest dose often 46.1 µM), most hits filed as cytotoxic; hit rate 1.4% among 400,000; AID 1347075; further: on the % scale 0 is the no-effect control and ±100 the full control effect; nearly all actives have a fitted effect of over 60% in size
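72 h, 37 °C compound treatment of KB-3-1 parental cells; CellTiter-Glo added, 10 min, luminescence read. Data corrected against DMSO-only plates and normalized before curve fitting.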
SW480 rereplic = inducers of DNA re-replication in SW480 colon cancer cells; hit rate 1.8% among 340,000; SW480 DNA re-replication, Hoechst DNA content imaging, 48 h; Potency, µM (series often up to 46.1 µM), inactives show at the highest dose re-replication activation, hits mostly activators; further: % of control where 0% means no effect; nearly all actives have a fitted effect of over 55% in size
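Cells (250 per well) received 23 nL compound or DMSO by pin tool and were kept 48 hr at 37 C, 5% CO2. Nuclei were then stained with Hoechst for 40 min and scanned for DNA content.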
KB-V1 MDR tox = kills drug-selected multidrug resistant KB-V1 cells. KB-V1 MDR cells viability, CellTiter-Glo, 72 h. hit rate 3.4% among 400,000. Potency, µM (highest dose often 46.1 µM), usual class: cytotoxic; further: on the % scale 0 is the no-effect control and ±100 the full control effect; nearly all actives have a fitted effect of over 60% in size
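Cells of the MDR subline KB-V1 are plated, dosed with compound at multiple concentrations, and incubated 72 h at 37 degrees C; CellTiter-Glo is then added and luminescence read after 10 min.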
An asterisk follows results filed as active; i = inactive; ? = inconclusive; . = not tested or not shown; ! = not active in a repeat; [ ] = dose if it differs, or a comment. Compounds with a hit are over-represented: about 8% of the library has one in this group of screens. The call rests on the fitted dose curve; in most records, active means well fitted curve in the direction sought with a large enough effect; inconclusive means small, poorly fitted or top-dose-only effect, or another doubt; inactive means no such curve, though single readings can be large; an effect the other way counts as inactive or inconclusive. Potency means the concentration at half of the fitted maximal effect.

SMILES | MCF10A rerep | HT1080-NT tox | HT1080 IDH1KD tx | KB-3-1 cytotox | SW480 rereplic | KB-V1 MDR tox
CCc1cc2c(s1)NC(=O)CN=C2c1cccs1 | ? | -16.2% | -23.6% | ? | ? | ?
CCC1C(c2cc(OC)c(OC)c(OC)c2)c2cc3c(cc2OC1N1CCCC1)OCO3 (centres undefined) | 4.11µM* | ? | ? | 4.11µM* | 8.2µM* | 5.17µM*
COC(=O)C(O)(c1cn(C)c2ccccc12)C(F)(F)F (centres undefined) | -0.8% | 5.9% | 19.3% | i | 1.6% | i
O=[N+]([O-])c1ccc(N2CCCC2)c2ccncc12 | 12.9% | -6.6% | -20.7% | i | -6.0% | i
OC(CN1CC=C(c2ccccc2)CC1)c1ccccc1 (centres undefined) | -6.5% | -2.1% | 1.1% | i | 23.3% | i
C[C@]12CC[C@H](O)CC1=CCC1C2CC[C@]2(C)C(=O)CC[C@@H]12 (some centres undefined) | 9.5% | . | . | . | 0.5% | .
O=C(CCN1CCOCC1)NCC(=O)Nc1ccc(Br)cc1C(=O)c1ccccc1 | 1.6% | -13.3% | -0.5% | i | -0.2% | i
Cc1nn(Cc2ccc(Cl)cc2Cl)c(Cl)c1C(=O)O | 14.5% | -0.8% | -6.4% | i | ? | i
COC(=O)C1=C(c2ccc(-c3ccccc3)c(F)c2)C[C@@H]2CC[C@H]1N2C(=O)NCCO | 14.7% | 8.8% | -1.3% | ? | -0.5% | ?
CC(O)(CS(=O)(=O)c1ccccc1)C(=O)Nc1ccc(C(F)(F)F)cc1 (centres undefined) | -4.8% | ? | -21.6% | i | -5.1% | 14.6µM*
CC12CC[C@H]3[C@@H](CCC4(O)C[C@H](O)CCC34/C=N/NC(=O)c3ccccc3O)C1(O)CCC2C1=CC(=O)OC1 (some centres undefined) | ? | ? | 18.4µM* | ? | ? | ?
Oc1ccc(C2=CCNCC2)cc1O | -1.8% | . | . | i | 0.6% | i
CCCC(C)C1(CC)C(=O)NC(=O)NC1=O (centres undefined) | 3.2% | . | . | . | -3.9% | .
N#CC(C#N)=NNc1ccc([N+](=O)[O-])cc1 | 18.4µM* | 20.6µM* | 16.4µM* | i | ? | i
CCC12CN3CCN(CC(C3)/C1=N/NC(=O)c1ccncc1)C2 | 14.3% | 3.6% | 1.5% | i | ? | i
N=C(N)c1c(O)n(C2CCCCC2)c(=O)n(C2CCCCC2)c1=O | ? | 16.4µM* | 20.6µM* | 20.6µM* | ? | i
CC[C@H]1CN2CCc3cc(OC)c(OC)cc3C2C[C@@H]1C[C@H]1NCCc2cc(OC)c(OC)cc21 (some centres undefined) | ? | 0.0517µM* | 0.0517µM* | 0.206µM* | ? | 2.06µM*
CN(C)C(=S)SSC(=S)N(C)C | 21.1µM*! | ? | ? | i | 1.33µM* | i
CC(C)(C)OC(=O)COc1cc(OCC(=O)OC(C)(C)C)c2c(=O)cc(-c3ccccc3)oc2c1 | 6.6% | ? | ? | i | -3.0% | 20.6µM*
Cc1ccc(C(=O)C2C(c3ccc(-c4ccccc4[N+](=O)[O-])o3)NC(=O)NC2(O)C(F)(F)F)cc1 (centres undefined) | ? | -20.4% | ? | i | -1.0% | i
CCN1CCN(Cc2cc(OC)c(OC)cc2[N+](=O)[O-])CC1 | -19.3% | 1.6% | 9.3% | i | -1.9% | i
C=CCCC[C@@H]1OC(=O)CNC(=O)C([C@@H](C)CC)NC(=O)[C@@H]2CCCN2C(=O)C([C@@H](C)CC)OC(=O)[C@H](Cc2ccccc2)N(C)C(=O)[C@H](C(C)C)NC(=O)C1(C)C (some centres undefined) | . | ? | ? | ? | . | i
CCCOc1ccccc1C1SCC(=O)Nc2c1c(=O)[nH]n2C(C)CCC (centres undefined) | -1.0% | -1.8% | 8.7% | i | -2.7% | i
COc1ccc(/C=N/N=C(/N)N[N+](=O)[O-])c(OC)c1 | ? | 9.5% | 18.8% | 1.46µM* | 3.2% | 1.03µM*
Fc1cccc(-c2ccc3c(c2)CN(C(=S)NCCc2ccccc2)Cc2cnnn2-3)c1 | . | ? | -22.4% | i | . | ?
SMILES | MCF10A rerep | HT1080-NT tox | HT1080 IDH1KD tx | KB-3-1 cytotox | SW480 rereplic | KB-V1 MDR tox
O=C1NC(=O)N(c2cccc(Br)c2)C(=O)/C1=C/c1ccsc1 | 7.2% | ? | 23.1µM* | i | 9.9% | i
O=C1NC(=O)C(=Cc2ccc(SC3CCCCC3)o2)C(=O)N1 | 20.6µM* | ? | ? | i | ? | i
O=c1[nH]c2ccccc2n1C1CCN(C(c2nnnn2-c2ccc3c(c2)OCCO3)C2CC2)CC1 (centres undefined) | . | ? | ? | ? | . | i
CN[C@@H]1C[C@@H](c2ccc(Cl)c(Cl)c2)c2ccccc21 | 12.5% | . | . | . | ? | .
Nc1c(C(=O)NCc2ccco2)c2nc3ccccc3nc2n1Cc1ccccc1 | ? | -28.6% | -30.0% | i | 20.6µM* | i
CC12CC[C@H]3[C@@H](CCC4(O)C[C@H](O)CCC34/C=N/NC(=O)c3ccc(O)cc3)C1(O)CCC2C1=CC(=O)OC1 (some centres undefined) | 0.5% | 0.1% | 5.5% | i | -8.9% | i
O=C(Cc1ccccc1)OCc1ccccc1 | ? | -3.3% | 14.3% | i | 2.4% | i
C=CC[C@@H](CC/C=C/C=C/CC/C=C\[C@@H]1CSC([C@@H]2C[C@@H]2C)=N1)OC | 0.731µM* | 2.31µM* | 2.06µM* | i | 1.16µM* | i
O=C1CN=C(c2ccccc2)c2ccccc2N1Cc1ccc(C(F)(F)F)cc1 | -4.6% | 7.3% | -28.2% | ? | -9.6% | i
CCCCCn1c(=O)c(C(=O)NCc2ccncc2)c(O)c2ccccc21 | ? | -19.4% | -29.3% | 5.8µM* | ? | 2.59µM*
CN1CCc2c(C#N)c(Cl)nc(Cl)c2C1 | ? | -18.8% | 0.1% | i | 2.31µM* | ?
CCOP(=O)(OCC)c1cc(CC)ccc1O | 6.6% | ? | 3.4% | i | -5.2% | i
CC(=O)Nc1cccc(-c2ccnc3c2CC(C(=O)NCc2ccco2)O3)c1 (centres undefined) | . | ? | 2.31µM* | 5.8µM* | . | i
CCOC(=O)[C@]12Cc3cc(Cl)ccc3[C@H]1N(Cc1ccccc1)C(=O)c1cc(OC)ccc12 | . | 14.6µM* | 13µM* | 2.59µM* | . | 7.31µM*
COc1cc2nc(CN3CC=C(c4ccccc4)CC3)[nH]c(=O)c2cc1OC | 2.91µM* | 1.4% | 1.1% | 7.31µM* | ? | ?
Cc1[nH]n(-c2ccccc2)c(=O)c1C(c1cccc([N+](=O)[O-])c1O)c1c(C)[nH]n(-c2ccccc2)c1=O | ? | -23.4% | -23.8% | i | -6.4% | i
O=C(O)c1cccc2c1NC(c1cccc([N+](=O)[O-])c1)C1CC(Sc3ccccc3[N+](=O)[O-])C(Cl)C21 (centres undefined) | ? | -19.5% | ? | i | -12.1% | i
CC(C)n1c(O)c(C2c3cc(Cl)ccc3Oc3[nH]c(=O)n(C(C)C)c(=O)c32)c(=O)[nH]c1=O (centres undefined) | 2.06µM* | 5.17µM* | 2.31µM* | 8.2µM* | ? | 7.31µM*

Screens: PubChem BioAssay, National Center for Advancing Translational Sciences (NCATS)
